In ChEMBL document CHEMBL4513135, “CO-ADD screening of IQOG CSIS (Spain) compounds” one finds Inhibition data, which are given here for 37 compounds.

The subject of one test is Klebsiella pneumoniae. As to conditions: Concentration 32 ug.mL-1; ASSAY_TEST Inhibition of Bacterial Growth; detection method Absorption (OD600); MEDIA CAMHB; plate type 384well; NBS; CORNING #3640; time 18 hr.
The test system of a further test is Candida albicans. Conditions: 32 ug/mL.
Another test relates to Cryptococcus neoformans. As to conditions: Concentration 32 ug.mL-1; ASSAY_TEST Inhibition of Fungal Growth; detection method Resazurin; Absorption (OD600-OD570); plate type 384well; NBS; CORNING #3640. Background: The colour change of resazurin is a common sign of viable cells or microbes.

Potency and affinity values are given separately.

In general, Inhibition refers to the relative decrease from the control value, in per cent. For `c1ccc(COc2ccc3[nH]ccc3c2)cc1`, the values for the Inhibition in the test on Klebsiella pneumoniae, in the test with Candida albicans and in the test with Cryptococcus neoformans were 11.46%, -1.1% and -1.93%, respectively.

In the case of `Cc1nn(-c2ccccc2)c2nc(C)n3nc(-c4ccccc4)nc3c12`, the Inhibition in the test on Klebsiella pneumoniae was 3.45%; in the test on Candida albicans it was -2.98%; with Cryptococcus neoformans it was -5.73%.

As for `COc1ccccc1C1c2c(ccc3ccccc23)OC(=N)C1(Br)C#N` (stereo unspecified), the Inhibition in the test with Klebsiella pneumoniae is 13.77%; with Candida albicans, 5.01%; in the test on Cryptococcus neoformans, -63.67%.

In the case of `CC#CCN(C)Cc1cc2cc(OCc3ccccc3)ccc2n1C.O=C(O)C(=O)O`, the values for the Inhibition with Klebsiella pneumoniae, in the test with Candida albicans and in the test with Cryptococcus neoformans were 22.38%, 3.08% and -0.27%, respectively.

Consider `N#Cc1c(N)nc(N2CCC(Cc3ccccc3)CC2)c(C#N)c1-c1ccccc1`, for which the Inhibition with Klebsiella pneumoniae is 7.85%; in the test with Candida albicans it was 1.84%; with Cryptococcus neoformans, -30%.

Consider `COc1ccc(-c2cc(-c3cc4ccc(OC)cc4nc3Cl)cc(=O)[nH]2)cc1`, for which the Inhibition in the test with Klebsiella pneumoniae was 4.32%; with Candida albicans, -0.61%; with Cryptococcus neoformans, -66.65%.

Consider `C=C=CCN(C)Cc1cc2ccccc2n1C.O=C(O)C(=O)O`, for which the results for the Inhibition in the test on Klebsiella pneumoniae, with Candida albicans and in the test on Cryptococcus neoformans were 9.39%, 1.88% and -29.39%, respectively.

Turning to `C#CCN(C)c1nc(NC2CCN(Cc3ccccc3)CC2)c(C#N)c(-c2ccccc2)c1C#N`, the Inhibition in the test with Klebsiella pneumoniae was -4.36%; in the test with Candida albicans it was 3.34%; in the test on Cryptococcus neoformans, -29.11%.

Turning to `Cn1ccnc1C1c2ccc3ccccc3c2Oc2nc3c(c(N)c21)CCCCC3` (stereo unspecified), the Inhibition in the test with Klebsiella pneumoniae is 8.79%; with Candida albicans, 1.99%; with Cryptococcus neoformans, -67.84%.

For the compound `N#CC1=C(Cl)Oc2c(ccc3ccccc23)C1c1ccccc1[N+](=O)[O-]` (stereo unspecified), the Inhibition with Klebsiella pneumoniae is 5.03%; in the test with Candida albicans, 3.33%; in the test with Cryptococcus neoformans, -51.56%.

With `COc1nc(N)c(C#N)c(-c2ccccc2)c1C#N`, the Inhibition in the test on Klebsiella pneumoniae was 5.51%; in the test with Candida albicans, 1.23%; in the test on Cryptococcus neoformans, -13.41%.

On to `COc1cc(C2C(C#N)=C(N)Oc3ccc4ccccc4c32)ccc1O` (stereo unspecified), for which the Inhibition in the test on Klebsiella pneumoniae is 5.47%; in the test on Candida albicans, 0.23%; with Cryptococcus neoformans it was -49.89%.

With `CNC(=O)c1cc2cc(OC)ccc2[nH]1`, the Inhibition with Klebsiella pneumoniae is 17.99%; in the test with Candida albicans, -0.84%; in the test on Cryptococcus neoformans, -6.03%.

Turning to `COc1nc2nc3c(c(N)c2cc1C#N)CCCC3`, the Inhibition was 13.26% in the test on Klebsiella pneumoniae, 2.72% with Candida albicans and -84.27% in the test on Cryptococcus neoformans.

With `CCOC(=O)C1=C(C)Oc2nc3c(c(N)c2C1c1ccccc1OC)CCC3` (stereo unspecified), the Inhibition was 16.69% in the test on Klebsiella pneumoniae, -0.7% in the test on Candida albicans and -2.56% in the test with Cryptococcus neoformans.

For `N#CC1=C(N)Oc2ccc3ccccc3c2C1c1cccc([N+](=O)[O-])c1` (stereo unspecified), the Inhibition with Klebsiella pneumoniae was 6.14%; with Candida albicans, 10.7%; in the test on Cryptococcus neoformans, -44.61%.

As for `Cn1c(CNNC(=O)c2ccco2)cc2ccccc21`, the Inhibition in the test with Klebsiella pneumoniae is -22.42%; in the test with Candida albicans, 1.4%; with Cryptococcus neoformans, -3.17%.

`O=C1NC(=S)N/C1=C\c1ccccc1`: the Inhibition in the test with Klebsiella pneumoniae was 18.56%; in the test with Candida albicans, 0.81%; in the test on Cryptococcus neoformans it was -1.21%.

As to `COc1ccccc1C1C(C#N)=C(N)Oc2c1ccc1ccccc21` (stereo unspecified), the results for the Inhibition in the test on Klebsiella pneumoniae, in the test with Candida albicans and with Cryptococcus neoformans were 8.71%, 1.78% and -34.5%, respectively.

Take `NNC(=O)Cc1c[nH]c2ccccc12`: the Inhibition in the test on Klebsiella pneumoniae was 17.86%; in the test on Candida albicans, 3.51%; in the test with Cryptococcus neoformans it was -6.14%.

In the case of `Cn1ccnc1C1c2c(nc3c(c2N)CCC3)Oc2ccc3ccccc3c21` (stereo unspecified), the Inhibition in the test on Klebsiella pneumoniae was 7.74%; in the test on Candida albicans it was 1.46%; in the test on Cryptococcus neoformans it was -36.13%.

Take `O=C(Cc1c[nH]c2ccccc12)NNCCc1ccccc1`: the results for the Inhibition in the test with Klebsiella pneumoniae, with Candida albicans and with Cryptococcus neoformans were 0.81%, 1.99% and -0.59%, respectively.

On to `N#Cc1cc(C#N)c(NCCO)nc1N`, for which the Inhibition in the test with Klebsiella pneumoniae is 12.5%; in the test on Candida albicans, 1.22%; in the test on Cryptococcus neoformans, -17.78%.

For `Cl.NNN1CCc2ccccc21`, the figures for the Inhibition with Klebsiella pneumoniae, in the test on Candida albicans and with Cryptococcus neoformans were 17.38%, 2.29% and -9.55%, respectively.

In the case of `CSC1=NC(=Cc2ccccc2)C(=O)N1C`, the Inhibition is -0.86% in the test with Klebsiella pneumoniae, 3.12% with Candida albicans and -9.15% with Cryptococcus neoformans.

Consider `Cc1nn(-c2ccccc2)c2ncn3nc(-c4ccccc4)nc3c12`, for which the Inhibition in the test on Klebsiella pneumoniae was 14.39%; with Candida albicans, 1.63%; in the test with Cryptococcus neoformans, -1.31%.

Consider `Nc1c2c(nc3c1C(c1ccc(Cl)c(Cl)c1)c1ccc4ccccc4c1O3)CCCC2` (stereo unspecified), for which the Inhibition is -10.24% in the test on Klebsiella pneumoniae, 4.63% in the test on Candida albicans and -2.87% in the test with Cryptococcus neoformans.

In the case of `O=C(Cc1cccc2ccccc12)N/N=C/c1c[nH]c2ccccc12`, the Inhibition is 10.96% in the test with Klebsiella pneumoniae, 1.2% in the test on Candida albicans and -4.19% in the test with Cryptococcus neoformans.

Regarding `COc1ccc2c(ccn2C)c1`, the Inhibition is 14.15% in the test with Klebsiella pneumoniae, 1.33% in the test on Candida albicans and -1.95% in the test with Cryptococcus neoformans.

For `CC(=O)/C=C/C1CCN(Cc2ccccc2)CC1`, the Inhibition in the test with Klebsiella pneumoniae was 7.64%; in the test with Candida albicans, 0.43%; in the test with Cryptococcus neoformans it was -60.96%.

`O=C(NNC(Cc1ccccc1)Cc1ccccc1)c1cc2ccccc2[nH]1`: the results for the Inhibition in the test with Klebsiella pneumoniae, with Candida albicans and with Cryptococcus neoformans were 6.36%, -2.25% and -1.71%, respectively.

With `O=C(NNCc1c[nH]c2ccccc12)c1cccc2ccccc12`, the values for the Inhibition with Klebsiella pneumoniae, in the test with Candida albicans and with Cryptococcus neoformans were 7.23%, 1.53% and -1.11%, respectively.

Take `CCCC(C)NNC(=O)Cc1c[nH]c2ccccc12` (stereo unspecified): the Inhibition with Klebsiella pneumoniae stood at 6.53%; in the test on Candida albicans, 0.38%; in the test on Cryptococcus neoformans it was 5.38%.

For `C#CCNc1nc(NC2CCN(Cc3ccccc3)CC2)c(C#N)cc1C#N.Cl`, the results for the Inhibition in the test on Klebsiella pneumoniae, in the test with Candida albicans and in the test on Cryptococcus neoformans were -9.27%, 1.54% and -92.81%, respectively.

Regarding `COc1cccc(C2C(C#N)=C(N)Oc3[nH]nc(C)c32)c1` (stereo unspecified), the figures for the Inhibition with Klebsiella pneumoniae, in the test with Candida albicans and with Cryptococcus neoformans were 26.54%, 0.08% and -0.28%, respectively.

Take `COc1ccc2c(c1)cc(CN(C)Cc1cn(Cc3ccccc3)nn1)n2C`: the Inhibition in the test with Klebsiella pneumoniae is 5.47%; with Candida albicans it was 2.23%; in the test on Cryptococcus neoformans, -55.57%.

Consider `Cc1ccc(C(O)SNNc2ncnc3c2c(C)nn3-c2ccccc2)cc1` (stereo unspecified), for which the Inhibition in the test with Klebsiella pneumoniae is -18.74%; with Candida albicans, 1.06%; with Cryptococcus neoformans it was -5.03%.
